From PubChem BioAssay (NCI) come the findings set out here.

Assay in all cases: NCI-60 one-dose screen, 48 h (100 = growth as untreated, 0 = no growth, -100 = all killed)
The subject of assay [1] is DU-145 prostate. The settings on record: 10 µM unless noted.
In assay [2] the test system is K-562 leukemia. The following applies: 10 µM unless noted.
Assay [3] deals with MALME-3M melanoma. The settings on record: 10 µM unless noted.
For assay [4], the system named is MDA-MB-231 breast. The settings on record: 10 µM unless noted.
The subject of assay [5] is RXF 393 renal. The settings on record: 10 µM unless noted.
The test system of assay [6] is SF-268 CNS. The settings on record: 10 µM unless noted.
Assay [7] deals with SF-295 CNS. The following applies: 10 µM unless noted.
The test system of assay [8] is SF-539 CNS. The following applies: 10 µM unless noted.
In assay [9] the test system is UACC-257 melanoma. The settings on record: 10 µM unless noted.
The test system of assay [10] is M14 melanoma. The settings on record: 10 µM unless noted.
Assay [11] concerns HCT-15 colon. The settings on record: 10 µM unless noted.
Assay [12] has as its system HT29 colon. The settings on record: 10 µM unless noted.
Assay [13] has as its system SNB-19 CNS. The settings on record: 10 µM unless noted.
The test system of assay [14] is U251 CNS. The following applies: 10 µM unless noted.
The subject of assay [15] is PC-3 prostate. The following applies: 10 µM unless noted.
Assay [16] deals with SK-MEL-5 melanoma. The settings on record: 10 µM unless noted.
The subject of assay [17] is UACC-62 melanoma. The settings on record: 10 µM unless noted.
The test system of assay [18] is LOX IMVI melanoma. The settings on record: 10 µM.
Assay [19] has as its system SK-MEL-28 melanoma. The following applies: 10 µM unless noted.

Compounds without any hit were thinned out: in the full panel of roughly 83,000, 20% have a hit.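 Testing used 96-well plates and a 48-hour single-concentration exposure. Example: -40 means 40% of the starting cells died.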 Values without a mark were called inactive. Active and inactive are the calls of the source. Rule for the calls: active = growth percent below 10; inactive = the rest.

On to `COc1c(F)ccc(C(=O)Nc2ccc3nc(NC(=O)C4CCCN(S(=O)(=O)c5cccc(C(F)(F)F)c5)C4)sc3c2)c1F` (configuration not stated), for which the growth was 91.1% in assay [1]; 62.3% in assay [2]; 94.7% in [3]; 85% in assay [4]; -9.56% (active) in assay [5]; 65% in assay [6]. Also, the growth in assay [7] is 79.8%; in [8] it was 70.1%; in assay [9], 89.9%; in assay [10] it was 87.5%; in assay [11] it was 69.1%; in [12] it was 83.2%. The growth was 72.6% in assay [13]; 69.8% in assay [14]; 50.3% in assay [15]; 89.3% in assay [16]; 83.3% in [17]; 86.5% in [18]. Besides, the growth in assay [19] was 98.2%.
`COc1ccc(-c2ccnc(SCc3cc4ccccc4[nH]c3=O)n2)cc1`: the growth is 81.2% in [1]; 11.1% in [2]; 65.9% in assay [3]; 59.1% in assay [4]; 40.2% in assay [5]; 87.7% in assay [6]. The growth is 50.3% in [7]; 50% in assay [8]; 79.5% in assay [9]; 44.8% in assay [10]; 28.2% in assay [11]; 29.5% in assay [12]. Also, the growth in assay [13] was 64%; in assay [14] it was 64.1%; in assay [15] it was 69.6%; in [16], 59.1%; in [17] it was 44.8%; in assay [18] it was 49.9%. In addition, in assay [19], the growth was 73%.
`CC(C)c1sc(NC(=O)c2cc(NC(=O)c3cc(NC(=O)c4cscn4)cn3C)cn2C)nc1C(=O)NCCCN(C)C`: the growth is 16.4% in assay [1]; 8.89% (active) in assay [2]; -51.7% (active) in assay [3]; -33.3% (active) in [4]; -47.2% (active) in [5]; 16.3% in [6]. The growth in assay [7] is 58.7%; in assay [8], -33.6% (active); in assay [9], 7.52% (active); in assay [10], 45%; in assay [11] it was 98.6%; in assay [12], 2.45% (active). For the same compound, the growth is -9.66% (active) in assay [13]; -38.4% (active) in [14]; -26.3% (active) in assay [15]; -3.44% (active) in [16]; -73.5% (active) in assay [17]; -94% (active) in assay [18]. For the same compound, in assay [19], the growth is -16.3% (active).
Take `O=c1[nH]c2ccc(Cl)cc2cc1CSc1nccc(-c2ccc(Cl)cc2)n1`: the growth in [1] was 78.9%; in assay [2], 64.7%; in [3] it was 51%; in [4], 45.7%; in assay [5], 35.3%; in assay [6], 54.3%. The growth was 16.8% in [7]; 3.24% (active) in [8]; 60.9% in [9]; 71.1% in assay [10]; 56.9% in [11]; 67.7% in assay [12]. Besides, the growth in assay [13] was 40.4%; in [14], 47.4%; in assay [15], 49.9%; in assay [16] it was 48.6%; in assay [17], 31.8%; in assay [18] it was 57.5%. In addition, the growth in [19] was 46.1%.
Take `Cn1cc(-c2cc3nc(-c4cn(C)c5ncc(Br)cc45)cc(N)n3n2)c2ccccc21`: the growth is 16.1% in [1]; -30% (active) in [2]; -85.2% (active) in [3]; -64.7% (active) in [4]; -74% (active) in [5]; 11.8% in assay [6]. For the same compound, the growth in assay [7] was -60.2% (active); in [8], -90.2% (active); in [9] it was -77.4% (active); in [10] it was -72.6% (active); in [11], -23.3% (active); in assay [12], -86.1% (active). The growth in [13] is -27% (active); in [14], -68.8% (active); in [15] it was -15.5% (active); in assay [16], -94% (active); in assay [17], -83.2% (active); in assay [18], -100% (active). In addition, in assay [19], the growth is -91.6% (active).
Regarding `CCN(CC)CCOc1ccc(Nc2ncc3cc(-c4ccc(O)c(C#N)c4)c(=O)n(C)c3n2)cc1`, the growth in [1] was 84.6%; in assay [2] it was -47.5% (active); in assay [3], -95.5% (active); in assay [4], 11.9%; in assay [5] it was 22.3%; in assay [6] it was 77.1%. The growth was 90.8% in [7]; 62.2% in assay [8]; 101% in [9]; 70.4% in assay [10]; 86.2% in assay [11]; -58.4% (active) in [12]. The growth in assay [13] was 108%; in assay [14], -61.2% (active); in assay [15], 69.5%; in assay [16] it was 43.8%; in [17], 92.1%; in [18], 47%. Further, in assay [19], the growth is 79.8%.
`C=C1CC[C@@H]2[C@]3(C)COC(c4cn[nH]c4-c4cccc(Cl)c4)O[C@@H]3CC[C@@]2(C)[C@@H]1C/C=C1/C(=O)OCC1O` (some centres not stated): the growth in [1] was 25.5%; in assay [2], 5% (active); in assay [3] it was -50.7% (active); in assay [4], -52.7% (active); in [5], -91% (active); in assay [6], 34.3%. For the same compound, the growth was -32.8% (active) in assay [7]; -89.8% (active) in [8]; -33.1% (active) in assay [9]; -73.4% (active) in assay [10]; -59.2% (active) in [11]; 0.309% (active) in assay [12]. Also, the growth is 5.54% (active) in [13]; -85.8% (active) in [14]; -0.106% (active) in assay [15]; -79.6% (active) in [16]; -86.9% (active) in [17]; -100% (active) in assay [18]. Further, the growth in assay [19] is -76.6% (active).
In the case of `CCCn1cc(-c2nc(Nc3ccc(C(=O)NCCCCNc4cccc5c4C(=O)N(C4CCC(=O)NC4=O)C5=O)cc3)nc3[nH]ccc23)cn1` (configuration not stated), the growth in [1] was 64.1%; in [2] it was 15.8%; in assay [3], -24.4% (active); in assay [4], -23.3% (active); in assay [5], 34.9%; in [6], 28.2%. Also, the growth in assay [7] was 28.3%; in [8], 26.6%; in assay [9], 96.4%; in assay [10], 21.4%; in [11], 40.1%; in assay [12], 28.1%. Besides, the growth in assay [13] is 23.4%; in [14] it was 54.1%; in [15], 3.62% (active); in assay [16], 15.8%; in [17], 74.6%; in assay [18], 90.5%. For the same compound, the growth in assay [19] was 59.3%.
